Bioassay records from PubChem.
A selection: hits, their analogues and other compounds. The true share with any hit is near 4.3%.
HSF1 activator – increases HSF-1 driven luciferase reporter signal. AID 504408. NIH3T3-HGL HSF-1 luciferase reporter, MG132, 8 h; 100% = twice DMSO control signal. activation, % at 9 µM. 300,000 tested, 1.7% active;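 active = mean replicate activation of at least 50% with a set share of replicates each reaching 50%; inconclusive = only one of those two conditions met; inactive = mean below 50% and too few replicates reaching it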;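 also: 0% = median of the neutral control wells and 100% = twice that signal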
MITF act – activators of MITF-driven TRPM1 promoter activity in SK-MEL-5 cells; SK-MEL-5 TRPM1-promoter luciferase, 24 h; % of positive control, neutral wells = 0; activation, % at 12.5 µM; 300,000 tested, 0.75% active;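 active = mean activation of at least 80% with every replicate also reaching 80%; inconclusive = mean reaches 80% but some replicate falls short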;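 also: 0% = neutral control wells and 100% = parthenolide positive control wells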
Wnt bcat act – activators of Wnt/beta-catenin signaling | 300,000 tested, 1.2% active | activation, % at 9.35 µM | Wnt/beta-catenin reporter cell assay, activator, plate reader; in the data active = activation above about 30%, passing the limit was not always enough; inconclusive = no clear call, values can overlap the other calls;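 also: 0% = neutral control wells and 100% = positive control wells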
esBAF inh – SWI/SNF esBAF complex inhibition. reporter increase, % at 12.5 µM. 350,000 tested, 2% active. mouse ES cells, Bmi1-luciferase knock-in reporter, 24 h; 100% = twice the neutral-well signal. AID 602393; in the data active = activation above about 40%; inconclusive = no clear call, values can overlap the other calls;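 also: 0% = median of the plate's neutral control wells and 100% = double that signal; a rise in the Bmi1 reporter signal indicates esBAF inhibition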
SMARCA2 activ – activators of SMARCA2 function. MG213 cells, MMTV-luciferase reporter, dexamethasone, overnight. activation, % at 9.1 µM. 370,000 tested, 1% active; in the data active = activation above about 7.8%;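 also: 0% = vehicle wells and 100% = reference activator wells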
HSF1 inh – HSF1 inhibition | NIH3T3-HGL HSE-luciferase, MG132-induced, luminescence 8 h; hits give low values | activity change, negative = inhibition, % at 7.5 µM (by protocol) | 300,000 tested, 0.77% active | AID 2098;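 active = more than half of replicate wells show activity change below -50%, luminescence cut by over half; inconclusive = some wells, but at most half, below -50%; inactive = no replicate well below -50%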;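 also: luciferase reports HSF-1 transcriptional activity via heat shock element; 0% = median of DMSO wells and -100% = zero luminescence signal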
* = called active by the depositor; ? = inconclusive; . = not tested or not shown; ! = a repeat was not active.

SMILES	HSF1 activator	MITF act	Wnt bcat act	esBAF inh	SMARCA2 activ	HSF1 inh
S=c1[nH]nc(-c2ccncc2)n1/N=C/c1cn(-c2ccccc2)nc1-c1ccccc1	18	.	37*	.	1	0
C[C@@H]1C[C@H]2[C@@H]3CCC4=CC(=O)C=C[C@]4(C)[C@@]3(F)[C@@H](O)C[C@]2(C)[C@@]1(O)C(=O)CO	-61	25	-1	3	-2	-53*
O=[N+]([O-])c1ccc(O)c(C=Nc2ccc3c(c2)OCO3)c1	7	7	34*	41*	6	17
O=C(Nc1ccc(Cl)cc1)N1CCc2ccccc2C1	80*	72	-1	48*	3	42
CSCCC(=O)N1CCCC(CO)(CCCc2ccccc2)C1 (stereo not given)	-5	.	0	-8	-2	-3
Cc1ccc(/C=C/c2nc3ccccc3[nH]2)o1	10	21	38*	.	7	-1
Cc1noc(C)c1S(=O)(=O)N(C)C[C@H]1Oc2ccc(NC(=O)Nc3cccc4ccccc34)cc2CC(=O)N([C@H](C)CO)C[C@@H]1C	.	.	.	6	.	.
COc1ccc(CC(C)NCC(O)c2ccc(O)c(NC=O)c2)cc1 (stereo not given)	.	3	-5	-4	20*!	.
O=C(/C=C/c1ccco1)Nc1ccc2c(c1)OCO2	17	92*	33*	.	3	22
CCCC(=O)Nc1ccc2c(c1)C(=O)N(C)C[C@@H](OC)[C@H](C)CN(C(=O)CN(C)C)[C@H](C)CO2	.	.	.	3	.	.
O=C(NCCO)c1cccc(Cl)c1	13	.	.	-6	-2	-5
O=c1[nH]cnc2c1nnn2C1OC(CO)C(O)C1O (stereo not given)	.	.	-1	71*	5	.
CCCc1cc(C(=O)Nc2ccc(F)c(Cl)c2)no1	23	108*	21	31	3	17
Cc1csc(NC(=O)c2ccc3nc[nH]c3c2)n1	46	19	36*	-11	3	20
Cc1cccc(C)c1NC(=O)COC(=O)c1cccc2c1C(=O)c1ccccc1C2=O	82*	-3	-2	.	-1	30
Nc1ccc(-c2nc3ncccc3o2)c(Cl)c1	25	43	42*	?	5	16
CCc1ccc(NC(=O)c2cnn(-c3ccccc3)c2C)cc1	57*	44	.	.	5	23
CCOC(=O)c1ccccc1Nc1cn(C(C)=O)c2ccccc12	17	-16	.	.	0	-1
O=C(O)C1CC=CCC1C(=O)Nc1ccc2c(c1)OCCO2 (stereo not given)	-68	12	-2	21	-6	-62*
Nc1ccc(-c2ncc(-c3ccccc3)o2)cc1	-27	-59	1	-62	-9	-28
C[C@H]1CN([C@@H](C)CO)C(=O)c2cc(NC(=O)Cc3cn(C)c4ccccc34)ccc2O[C@@H]1CN(C)S(=O)(=O)c1cccs1	.	.	.	4	.	.
COc1cccc(-c2ccc3c(c2)[C@H]2[C@H](CCN2C(=O)CN2CCOCC2)[C@@H](CO)N3)c1	.	.	.	-6	.	.
CCCCC(=O)Nc1ccc(C(=O)NCCc2ccccc2)cc1	26	35	19	.	2	2
O=C(COc1ccc(Cl)cc1Cl)Nc1ccc(Cl)cn1	24	96*	13	-7	5	10
Oc1[nH]c2ccccc2c1C=Nc1ccc2c(c1)OCO2	37	?	39*	57*	4	30
SMILES	HSF1 activator	MITF act	Wnt bcat act	esBAF inh	SMARCA2 activ	HSF1 inh
C[C@@H]1CN([C@@H](C)CO)C(=O)c2cc(-c3ccncc3)cnc2O[C@H]1CN(C)C(=O)C1CC1	.	.	.	-2	.	.
Cc1ccc2oc(C(=O)N(C)Cc3ccon3)c(C)c2c1	36	112*	44*	52*	7	27
CCNC(=O)C[C@H]1CC[C@@H]2[C@H](COc3ccc(NC(=O)c4cccc(C(F)(F)F)c4)cc3C(=O)N2C)O1	.	.	.	1	.	.
C[C@H]1CN([C@@H](C)CO)C(=O)c2cc(NS(C)(=O)=O)ccc2O[C@@H]1CN(C)Cc1ccc(Cl)c(Cl)c1	.	.	.	3	.	.
Cc1noc(C)c1NC(=O)N[C@H]1CC[C@@H](CCNC(=O)C2CC2)O[C@H]1CO	.	.	.	4	.	.
CC(C)NC(=O)Nc1ccc2c(c1)C(=O)N([C@@H](C)CO)C[C@H](C)[C@H](CN(C)C(=O)C1CCCCC1)OCCCC[C@@H](C)O2	.	.	.	-7	.	.
COc1ccc(NC(=O)CSc2nc(N)c3cc4c(nc3n2)CCCC4)cc1	58*	56	21	.	6	41
CCOC(=O)C(=Cc1ccc(-c2ccsc2C(=O)OC)o1)C(=O)OCC	90*	.	0	8	6	75
CCOC(=O)c1sc(=NC(=O)c2ccc(C)cc2)n(C)c1C	-18	32	31*	.	6	-5
O=C1NC(c2ccc(Cl)cc2)Nc2ccccc21 (stereo not given)	70*	-10	-2	.	-1	30
COc1ccc(N2CC(C(=O)Nc3nnc(C4CCCCC4)s3)CC2=O)cc1 (stereo not given)	-70	2	0	0	0	-62*
O=C(C[C@H]1C=C[C@@H](NC(=O)Nc2cc(F)ccc2F)[C@@H](CO)O1)NCc1ccccn1	.	.	.	1	.	.
CCCCCC(=O)N/N=C/c1ccc(N(C)C)cc1	-7	60	12	51*	1	9
O=C(NCC[C@H]1CC[C@@H](NC(=O)C2CC2)[C@@H](CO)O1)c1ccc(F)cc1	.	.	.	-1	.	.
C[C@H](CO)N1C[C@H](C)[C@H](CN(C)Cc2cncnc2)Oc2cc(-c3cccnc3)ccc2S1(=O)=O	.	.	.	-2	.	.
O=C(CC(F)(F)F)N1C[C@@H]2[C@H](c3ccccc31)[C@H](CO)N2CC1CCOCC1	.	.	.	-6	.	.
Cc1nnc(SCC(=O)NNC(=O)c2ccccc2)n1-c1ccccc1	5	3	-2	.	-4	-3
C[C@H](CO)N1C[C@H](C)[C@@H](CN(C)C)Oc2ccc(NS(C)(=O)=O)cc2C1=O	.	.	.	0	.	.
CC(C)C(=O)N1CCC(n2nccc2NC(=O)CCOc2ccccc2)CC1	54*	6	-1	3	-2	16
O=S(=O)(c1ccccc1)N1CC[C@@H]2[C@H](CO)Nc3ccc(C#Cc4cccc(F)c4)cc3[C@@H]21	.	.	.	9	.	.
O=C(/C=C/c1cccc([N+](=O)[O-])c1)n1cnc2ccccc21	231*	-65	-6	.	0	207
Clc1cccc(CNc2ccn3nc(-c4cccs4)cc3n2)c1	.	.	49*	59*	2	.
CCCCN1C(=S)NC[C@@H]1Cc1cccc2ccccc12	16	32	12	59*	4	11
Cc1onc(-c2ccccc2Cl)c1C(=O)Nc1sc2c(c1C#N)CCC2	33	.	.	-6	-4	0
